Screening results as filed in PubChem.
IL-1B inflam inh: inflammasome signaling inhibition, IL-1 beta readout | THP-1 LPS/ATP IL-1B secretion, AlphaLISA, 16 h; hits give low values | activity change, % at 57.5 µM | hit rate 4.7% among 360,000 | AID 743279; in the data active = activity change below about -50%; inconclusive = mostly about -30% to -49%
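THP-1 cells pretreated 1 hr with compounds (up to 57.5 uM final), then stimulated with LPS (250 ng/mL final) plus ATP (1.25 mM final); secreted IL-1B measured by AlphaLISA after 16 hr, decreased signal indicating inhibition.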
DT40 TDP1 no CPT: qHTS for Inhibitors of human tyrosyl-DNA phosphodiesterase 1 (TDP1): qHTS in cells in absence of CPT. DT40 Tdp1-/- hTDP1 cells, no CPT, ATP luminescence, 48 h. hit rate 15% among 420,000. Potency, µM (highest dose often 46.2 µM), most hits filed as inhibitors; note: nearly all actives have a fitted effect of over 55% in size
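Chicken DT40 Tdp1-/- cells complemented with human TDP1, screened without camptothecin (DMSO vehicle only), 400 cells/well. Compounds pin-transferred, cells incubated at 37 °C for at least 48 hr. Growth read as ATP-dependent luminescence (CellTiter-Glo, 30 min at RT).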
HT1080NT lethal: kills 2HG-producing HT-1080-NT fibrosarcoma cells; HT-1080-NT fibrosarcoma viability, CellTiter-Glo ATP luminescence, 48 h; Potency, µM (top dose mostly 46.1 µM), most hits filed as cytotoxic; hit rate 1.6% among 360,000; AID 686970;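 note: NT is the 2HG producing partner of a matched IDH1 knockdown line; nearly all actives have a fitted effect of over 55% in size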
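Luminescent CellTiter-Glo readout after 48 hours of compound exposure at 37 degrees C defined viability of HT-1080-NT cells. Activity was normalized to DMSO wells and cell-free media wells; concentration-response curves were fitted and assigned curve classes.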
TDP1 cell CPT: growth inhibition of DT40 Tdp1-/-;hTDP1 cells with camptothecin (screen for TDP1 inhibitors); chicken DT40 Tdp1-/-;hTDP1 cells + 20 nM CPT, ATP luminescence, 48 h; Potency, µM (series often up to 46.2 µM), actives largely listed as inhibitors; hit rate 12% among 420,000; AID 686979; note: nearly all actives have a fitted effect of over 55% in size
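Chicken DT40 Tdp1-/- cells stably complemented with human TDP1 were seeded at 400 cells/well in medium containing 20 nM camptothecin, exposed to pin-transferred compounds, and grown at 37 °C for at least 48 hr. Viability was read as ATP luminescence.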
HT1080 IDH1KD tx: kills HT-1080 cells with IDH1 knockdown; hit rate 2% among 360,000; Potency, µM (top dose mostly 46.1 µM), hits mostly cytotoxic; HT-1080 IDH1 knockdown viability, ATP luminescence, 48 h
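After a 2 h attachment period, IDH1KD HT-1080 cells took pin-transferred compound for 48 h at 37 °C; ATP-based luminescence after 10 min room-temperature reagent incubation reported viability.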
A number is an active result; - = inactive; ? = inconclusive; . = not tested or not shown. Hits are enriched below; roughly 19% of the tested compounds scored in any of these assays. Unless noted, calls come from the whole dose curve; as a rule, active = well fitted curve in the direction sought with a large enough effect; inconclusive = small, poorly fitted or top-dose-only effect, or another doubt; inactive = no such curve, though single readings can be large; an effect the other way counts as inactive or inconclusive.

SMILES | IL-1B inflam inh | DT40 TDP1 no CPT | HT1080NT lethal | TDP1 cell CPT | HT1080 IDH1KD tx
CCOc1cc(Br)c(COc2ccc(C)nc2[N+](=O)[O-])cc1OCC | - | ? | - | ? | -
Cc1nn(CCC(=O)NNC(=S)Nc2ccccc2)c(C)c1Br | - | - | ? | - | -
Cn1c(=O)c([N+](=O)[O-])c(-n2ccnc2)c2ccccc21 | -100.5 | 4.11µM | 16.4µM | 4.61µM | 25.9µM
CC1CC(C)CN(S(=O)(=O)c2ccc(NC(=S)NC(=O)c3ccccc3)cc2)C1 (configuration not stated) | - | ? | - | ? | -
Cc1cccc(-n2ncc3c2CCCC3NC(=O)CN2CCOC2=O)c1C (configuration not stated) | - | - | - | - | -
O=C(C[C@H]1C/C=C\CC[C@H](Cc2ccc(F)cc2)C(=O)OC[C@H]2CCCN2C1=O)N[C@@H](CO)Cc1ccccc1 | - | 15µM | - | ? | -
COC(=O)C[C@H]1c2cc(F)cc(F)c2S(=O)(=O)N1C1CCN(Cc2ccccc2)CC1 | - | 6.51µM | - | 9.2µM | -
COc1ccc(CCN2CC(C(=O)N(C)CC(=O)Nc3ccc(F)c(F)c3F)CC2=O)cc1OC (configuration not stated) | - | - | - | - | -
COc1ccc2oc(=O)c(-c3csc(/C(C#N)=C/c4ccc(F)cc4)n3)cc2c1 | . | - | . | ? | .
Cc1ccccc1C1=Nn2c(nnc2-c2ccco2)SC1 | - | - | - | - | -
O=C(CCC1CCCN(C(=O)CC2=CCCCC2)C1)N1CCN(c2ccccn2)CC1 (configuration not stated) | - | 16.4µM | - | ? | -
CSc1nccc(-c2sc(SC)c(C#N)c2-c2ccccc2)n1 | - | ? | - | - | -
COc1cc2c(cc1OC)C(C)N(C(=S)NC(=O)c1ccccc1)CC2 (configuration not stated) | - | 20.6µM | - | ? | -
CC1CN(CC(=O)NCc2ccccc2)CC(C)O1 (configuration not stated) | - | - | - | - | -
O=C(CCNC(=O)C1CCN(S(=O)(=O)c2ccccc2)CC1)NCc1ccc(Cl)cc1Cl | - | ? | - | 20.6µM | -
COC(=O)C1=C(C)N(Cc2ccccc2)C(=NCc2cccc(Cl)c2)N[C@H]1c1cccc(F)c1 | ? | 3.7µM | ? | 2.6µM | ?
C[C@@H]1CN([C@H](C)CO)S(=O)(=O)c2ccc(C#Cc3ccccc3)cc2O[C@@H]1CN(C)C(=O)CN(C)C | - | 26µM | - | 16µM | -
COc1ccc(Cn2c(SCc3ccc(C(=O)NC4CCCCC4)cc3)nc3ccncc32)cc1 | . | 16µM | . | ? | .
CCOC(=O)N1CCC(NC(=O)CCc2c(C)nc3c(c(C)nn3C(C)(C)C)c2C)CC1 | - | ? | ? | ? | ?
Clc1ccc(/C=C/c2ccc3ccccc3n2)cc1Cl | . | 3.55µM | . | 6.31µM | .
COc1ccc(CNc2ncnc3c2c(-c2ccccc2)cn3-c2ccc(C)c(Cl)c2)cc1 | . | - | . | - | .
Cc1ccc(C(=O)NC2CCN(CCCC(=O)c3ccc(F)cc3)CC2)cc1 | - | - | - | - | -
Cc1ccc(-c2noc(CCC(=O)NC3CCN(Cc4ccccc4)CC3)n2)cc1 | ? | ? | - | 13µM | -
CCn1cnc2cc(NCc3ccc(N(C)C)cc3)ccc21 | ? | 18µM | - | 15µM | -
Cc1ccc2nc(NCCO)nc(-c3ccccc3)c2c1 | - | 26µM | - | ? | -
SMILES | IL-1B inflam inh | DT40 TDP1 no CPT | HT1080NT lethal | TDP1 cell CPT | HT1080 IDH1KD tx
O=C(CCn1nc(-c2ccccc2)c2ccccc2c1=O)N1CCN(c2ccccc2)CC1 | ? | 23µM | - | 16µM | -
CCOc1ccc(CCNC(=O)COC(=O)c2[nH]c(C)c(C(C)=O)c2C)cc1OCC | - | 20.6µM | - | ? | ?
O=C(Nc1ccnn1C1CCN(C(=O)c2ccc(F)cc2)CC1)C1CCOC1 (configuration not stated) | - | - | - | - | -
CC(C)c1ccc(NC(=O)COc2ccc(C3SCCS3)cc2)cc1 | - | 23.1µM | - | ? | -
Cc1ccc(SCC(=O)N(C)CC(=O)Nc2cccc(F)c2)c(C)c1 | -53 | ? | - | - | -
CCc1ccc(NC(=O)N2CC=C(c3c[nH]c4ccccc34)CC2)cc1 | . | 5.17µM | . | 5.8µM | .
CCOC(=O)C1=CC[C@@H](c2ccc(OC)cc2)N(S(=O)(=O)c2ccc(C)cc2)[C@H]1CC | - | 18µM | - | 15µM | ?
COc1cc(C(O)c2nc(/C=C/c3ccccc3)cs2)ccc1F (configuration not stated) | - | ? | - | 18.4µM | ?
C=CCC[C@@H](Cc1ccc(F)cc1)C(=O)OC[C@@H](NC(=O)[C@H](CC=C)CC(=O)N(CCO)Cc1ccccc1)c1ccccc1 | -60 | ? | ? | ? | ?
Clc1ccc(-c2nc3cnccn3c2NC2CCCC2)cc1 | - | 25.9µM | - | ? | -
CCC(C)n1c(SC(C)C#N)nc2ccccc2c1=O (configuration not stated) | - | 23µM | - | ? | -
NC(=O)c1c(NC(=O)CN2C(=O)NC(Cc3ccccc3)C2=O)sc2c1CCC2 (configuration not stated) | - | - | - | ? | -
O=C(CNS(=O)(=O)c1ccccc1)OCC(=O)c1ccc(Br)cc1 | - | - | - | - | -
Cc1ccc(-n2c(=O)c3ccc(C(=O)NCc4ccccc4Cl)cc3n(Cc3ccccc3F)c2=O)cc1 | . | - | . | - | .
O=[N+]([O-])c1cc(CN(CCO)CCO)ccc1O | - | - | - | - | -
O=[N+]([O-])c1ccccc1C=NN1CCCCCC1 | - | ? | - | - | -
COc1ccc(C2C(C(=O)NCCN3CCOCC3)c3ccccc3C(=O)N2C2CCCCC2)cc1 (configuration not stated) | - | 5.2µM | - | 7.3µM | -
OC1CCCN(Cc2ccc3ccc4cccc5ccc2c3c45)C1 (configuration not stated) | -69 | 21µM | ? | ? | ?
CCN(CC)c1ccc(S(=O)(=O)N(CC)CC)cc1NC(=O)C1CCCC1 | - | ? | - | ? | -
COc1cccc2c1O/C(=N\O)C(C(=O)Nc1cccc(Br)c1)C2 (configuration not stated) | - | ? | - | - | -
Cc1ccnc(Sc2ccc([N+](=O)[O-])cc2[N+](=O)[O-])n1 | -104 | 0.58µM | ? | 0.73µM | ?
CN(C)c1ccccc1-c1cc(NC=O)c2ncc(-c3cccc(C(F)(F)F)c3)n2c1 | -74 | 23µM | ? | ? | 29µM
O=c1oc2ccc(Cl)cc2nc1/C=C(\O)c1ccco1 | - | 18.4µM | - | ? | -
O=C(N[C@@H]1C/C=C\C[C@@H](CC(=O)N(CCO)Cc2ccccc2)C(=O)NCCOC1=O)OCC1c2ccccc2-c2ccccc21 | - | 9.2µM | - | 16.4µM | -
O=C1/C(=C/c2cccs2)SC(=S)N1CCC(=O)N1CCCCC1CCO (configuration not stated) | -56 | ? | - | ? | -
CC(C)(C)C(=O)/C(C#N)=C/c1cccs1 | - | - | - | - | -
Cc1ccc(NC(=S)NCCc2ccccc2)nc1 | - | 5.8µM | - | ? | -
COc1cccc(Nc2nc(N)nc(C(F)(F)F)n2)c1 | - | - | - | - | ?
Cc1ccc(OCc2nc3ccccc3n2Cc2ccccc2Cl)cc1 | . | ? | . | 20.6µM | .
